Bioassay records from PubChem.
Compounds with a hit are over-represented: about 6% of the library has one in this group of screens.
ERK AVP inh: qHTS Assay for Inhibitors of the ERK Signaling Pathway using a Homogeneous Screening Assay; HEK293-V1b, vasopressin-stimulated pERK AlphaScreen; AID 995, 2007; 72,000 tested, 0.99% active; Potency, µM (doses to about 57.5 µM), most hits filed as inhibitors; note: nearly all actives have a fitted effect of over 55% in size
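HEK293 cells stably expressing V1b receptor, preincubated 30 min at 37 °C with compound, then stimulated 5 min with 25 nM vasopressin. Phospho-ERK by AlphaScreen SureFire after 5 h RT; normalized to DMSO and vasopressin; AC50 by Hill fit.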
CRE Fsk mod: Cell signaling CRE-BLA (Fsk stim); CHO CRE-bla reporter (cAMP response element driving beta-lactamase), forskolin EC10, beta-lactamase ratio; Potency, µM (doses to about 38.2 µM), hits mostly activators; 71,000 tested, 2.5% active; active = well fitted activation curve with a large enough effect in the signal ratio, with a control signal flat, not every such curve was filed as active; inconclusive = small, poorly fitted or top-dose-only effect, or effect the other way, or a change in a side signal; the % refers to the signal ratio
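Titrated compounds plus EC10 NKH 477 on CHO CRE-bla cells, 3 h, 37 °C. CCF4, 2 h RT. Ratio 460/530 nm → AC50.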
HEK293 cAMP cs: qHTS Assay for Agonists of the Thyroid Stimulating Hormone Receptor: Activators of Intracellular cAMP Concentrations in Parental HEK 293; AID 938, 2007; Potency, µM (titrated, usually from 57.1 µM), usual class: activators; 73,000 tested, 2.5% active; parental HEK293 CNG cAMP sensor, membrane potential fluorescence; note: nearly all actives have a fitted effect of over 55% in size
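Parental HEK 293 cells stably expressing a modified CNG channel (no TSHR) report cAMP rise as membrane depolarization. Membrane potential dye with 100 uM RO 20-1724 was loaded for 60 min at room temperature, then compound added for 30 min; fluorescence read at 590 nm.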
TSHR ag: qHTS Assay for Agonists of the Thyroid Stimulating Hormone Receptor; 73,000 tested, 0.48% active; Potency, µM (series often up to 57.1 µM), actives largely listed as activators; Thyrotropin receptor (Homo sapiens), P16473; AID 926, 2007; HEK293-CNG-TSHR cells (CNG channel as cAMP sensor), membrane potential dye, cAMP; active = well fitted activation curve with a large enough effect in the main read-out, with a control signal flat, not every such curve was filed as active; inconclusive = small, poorly fitted or top-dose-only effect, or a change in a side signal; inactive = no such curve, though single readings can be large or run the other way; reference of the percent scale not stated here;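 note: the control signal comes from parental cells without the receptor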
Target sequence (P16473 whole entry, looked up): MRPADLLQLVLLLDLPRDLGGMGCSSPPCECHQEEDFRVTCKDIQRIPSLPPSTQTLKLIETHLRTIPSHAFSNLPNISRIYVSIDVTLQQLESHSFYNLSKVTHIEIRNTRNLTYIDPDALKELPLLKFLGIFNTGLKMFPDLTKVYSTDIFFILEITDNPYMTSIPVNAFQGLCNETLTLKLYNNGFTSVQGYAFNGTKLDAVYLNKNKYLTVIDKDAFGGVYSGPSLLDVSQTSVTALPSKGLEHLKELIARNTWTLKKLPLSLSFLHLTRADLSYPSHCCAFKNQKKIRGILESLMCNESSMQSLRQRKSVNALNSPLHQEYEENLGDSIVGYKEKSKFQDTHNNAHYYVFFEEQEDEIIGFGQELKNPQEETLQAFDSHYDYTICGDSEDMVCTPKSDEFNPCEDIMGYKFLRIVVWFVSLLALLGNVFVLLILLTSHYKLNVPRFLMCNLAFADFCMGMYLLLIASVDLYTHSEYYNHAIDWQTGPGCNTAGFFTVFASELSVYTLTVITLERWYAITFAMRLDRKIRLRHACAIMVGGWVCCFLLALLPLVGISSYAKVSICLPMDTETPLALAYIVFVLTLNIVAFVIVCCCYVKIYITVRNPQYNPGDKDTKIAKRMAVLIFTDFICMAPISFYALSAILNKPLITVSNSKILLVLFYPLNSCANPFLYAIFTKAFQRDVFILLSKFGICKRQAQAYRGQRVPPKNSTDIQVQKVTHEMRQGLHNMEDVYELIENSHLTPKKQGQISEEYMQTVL
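cAMP rise detected as CNG-channel membrane depolarization by fluorescent dye (emission 590 nm), 30 min after compound, following 60 min dye loading containing 100 uM RO 20-1724 at room temperature. Cells: TSHR/CNG HEK 293, with parental CNG HEK 293 as control.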
Large screens that a line does not name were inactive. Unless noted, calls come from the whole dose curve; as a rule, active = well fitted curve in the direction sought with a large enough effect; inconclusive = small, poorly fitted or top-dose-only effect, or another doubt; inactive = no such curve, though single readings can be large; an effect the other way counts as inactive or inconclusive.

Cc1nc(NC2CCCCC2)c2nc(-c3ccccc3)n(CCN(C)C)c2n1	CRE Fsk mod inconclusive, HEK293 cAMP cs 10µM, TSHR ag inconclusive
CCOc1ccccc1C(=O)Nc1ccc(S(=O)(=O)N2CCOCC2)cc1	CRE Fsk mod 3.2µM
COc1ccc(/C=C(\C#N)C(N)=O)c(OC)c1	none
COc1cccc(Nc2ncc3nc(C)c(=O)n(Cc4cccs4)c3n2)c1	CRE Fsk mod inconclusive, HEK293 cAMP cs 3.2µM, TSHR ag inconclusive
CO[C@@H]1COC(=O)[C@@H](C)COC(=O)[C@@H](C)NC(=O)C/C=C\[C@@H]1C	none (no result: CRE Fsk mod)
COC(=O)c1cc(OC)c(OC)c(OC)c1N	CRE Fsk mod inconclusive
CCc1c(C#N)c(N)nc(SCC(=O)OCc2ccccc2)c1C#N	ERK AVP inh 32µM, CRE Fsk mod inconclusive, HEK293 cAMP cs inconclusive, TSHR ag inconclusive
CN1CCN(Cc2nc3cccc4c3c([n+]2[O-])-c2ccccc2-4)CC1	none
O=C(NCc1ccco1)C(c1ccco1)N(CCc1ccccc1)C(=O)Cn1nnc2ccccc21 (centres undefined)	HEK293 cAMP cs 16µM, TSHR ag inconclusive
COCCn1nnnc1C(c1ccc(OC)cc1)N1CCC(C)CC1 (centres undefined)	none
Cc1ccccc1-c1cncnc1NCc1cccnc1	ERK AVP inh inconclusive
CC(C)(C)n1nnnc1C(c1cccs1)N1CCCC2(CCCCC2)C1 (centres undefined)	HEK293 cAMP cs inconclusive, TSHR ag inconclusive
O=C(c1cnccn1)N1CCC2(CC1)CCN(c1cccc(-c3ccccc3)c1)CC2	ERK AVP inh inconclusive
CCOC(=O)c1oc2ccccc2c1NC(=O)COc1cccc(OC)c1	none
C=CCNc1nc(NCc2ccco2)nc(OCC)n1	ERK AVP inh 25µM, CRE Fsk mod inconclusive
Cc1cc2ccccc2n1CCNC(=O)C1CCCC1	HEK293 cAMP cs inconclusive, TSHR ag inconclusive
COc1ccc(CNc2ncncc2-c2ccc3c(c2)OCO3)c(OC)c1	ERK AVP inh inconclusive, CRE Fsk mod 3.2µM, HEK293 cAMP cs inconclusive, TSHR ag inconclusive
CCC1OCCC=CC1C (centres undefined)	none (no result: CRE Fsk mod)
c1ccc(C2=Nn3c(nnc3-c3cccnc3)SC2)cc1	ERK AVP inh inconclusive, CRE Fsk mod inconclusive
Cc1c(C#N)c2ccccc2n1CC(=O)N1CCc2ccccc2C1	HEK293 cAMP cs inconclusive, TSHR ag inconclusive
O=C(COC(=O)C1CCCCC1C(=O)N1CCc2ccccc21)NCc1ccco1 (centres undefined)	HEK293 cAMP cs 20µM, TSHR ag inconclusive
COc1ccccc1-c1cc(NCc2cccc(C)c2)ncn1	ERK AVP inh inconclusive, CRE Fsk mod inconclusive, HEK293 cAMP cs 20µM, TSHR ag inconclusive
O=c1cnc2cnc(Nc3ccccc3)nc2n1Cc1cccs1	ERK AVP inh inconclusive, CRE Fsk mod inconclusive, HEK293 cAMP cs 13µM, TSHR ag inconclusive
C=CCn1c2ccccc2c2nnc(SCCCn3c(=O)[nH]c4ccccc43)nc21	ERK AVP inh 13µM, CRE Fsk mod 1.3µM, HEK293 cAMP cs inconclusive, TSHR ag inconclusive
Cc1nc2oc3c(NCC4CCCO4)ncnc3c2c2c1COC(C)(C)C2 (centres undefined)	ERK AVP inh inconclusive, CRE Fsk mod inconclusive
COc1ccc(OC)c(C2=Nn3c(nnc3-c3cccc(OC(C)C)c3)SC2)c1	CRE Fsk mod 1.26µM, HEK293 cAMP cs 25.1µM, TSHR ag inconclusive
Cc1ccc(SCCNC(=O)CN2C(=O)c3ccccc3S2(=O)=O)cc1	ERK AVP inh 7.9µM
CCNc1ncc2nc(-c3ccc(Cl)cc3)c(=O)n(CCC#N)c2n1	CRE Fsk mod 2µM
CCOC(=O)N1CCC(NC(=O)Cn2c3ccccc3c3cn[nH]c(=O)c32)CC1	CRE Fsk mod inconclusive
COc1ccc(-c2nc3cnc(N4CCNCC4)nc3n(-c3ccc(OC)cc3)c2=O)cc1	CRE Fsk mod inconclusive
Cc1nn(-c2ccccc2)c2nc(N)c(C#N)c(-c3ccc(F)cc3)c12	CRE Fsk mod 2µM, HEK293 cAMP cs inconclusive, TSHR ag inconclusive
CCn1c(CSc2nc(C)cs2)nc2cc(S(=O)(=O)N(C)C)ccc21	none
